From PubChem BioAssay (NCI) come the findings set out here.

About 79,000 compounds went through this panel and 15% of them were active in at least one assay; those are over-represented in the sample as a whole. Calls of active or inactive are those of the source. Cut-off read from the data, not from the text of the source: active = growth inhibition above about 70%; inactive = the rest.

A short description of this test: NCI Yeast Anticancer Drug Screen. Data for the cln2 rad14 strain (AID 165).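 Note: 0% = growth equal to vehicle treated cultures.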 The note with it: S. cerevisiae cln2 rad14 strain, at 50.0 µM, stronger effect = higher value. On the procedure: Growth inhibition of yeast strains with defined genetic alterations is measured as a screen for potential anti-cancer activity. Selected strains with alterations in DNA damage repair or cell cycle control were exposed to compounds and growth inhibition was measured relative to vehicle treated controls. The strain used in this assay is cln2 rad14
On to `CC[C@@]1(O)C(=O)OCc2c1cc1n(c2=O)Cc2cc3cc(OC)ccc3nc2-1`, for which the growth inhibition was 80.7% (active).
For `[CH3][Sn]([Cl])([Cl])[c]1ccccc1` the value was -18.5% (inactive); for `N[C@@H]1CCCC[C@@H]1N.O=P([O-])([O-])CN(CP(=O)([O-])[O-])CP(=O)([O-])[O-].[Pt+2]`, 14.9% (inactive).
For `C1CCN2CC34CC(CC5CCCN(C6CCCC3N6)C54)C2C1` (stereo not given) the value was 10.7% (inactive).
Regarding `ClCc1ccccc1`, the growth inhibition was -19.7% (inactive).
`S=P(NCc1cccc(CNP(=S)(N2CC2)N2CC2)c1)(N1CC1)N1CC1`: the growth inhibition is 7.8% (inactive).
Take `COC12c3ccccc3-c3ccccc3C1[C@@H](C(=O)O)[C@H]2C(=O)O` (stereo not given in full): the growth inhibition was -14% (inactive).
Under `CC(C)CNC12CN3CN(CN(C3)C1)C2` stands -27.9% (inactive); under `Nc1nc(N)c(N=Nc2ccc([As](=O)(O)O)c(O)c2)c(N)n1`, -18.4% (inactive).
As to `O=C=Nc1ccc(Cl)cc1`, the growth inhibition was -21.4% (inactive).
Consider `O=C(O)c1ccccc1/C=N\NC(=S)NC1CN2CCC1CC2` (stereo not given), for which the growth inhibition was -0.5% (inactive).
On to `CCN(CC)c1ccc([P+](=O)O)cc1`, for which the growth inhibition was -27.6% (inactive).
For `CC1NC1(c1ccccc1)n1ccnc1` (stereo not given), the growth inhibition was -14.5% (inactive).
For `CC1OC(=O)C(C(C)C)NC(=O)C(C(C)C)OC(=O)C(C(C)C)NC(=O)C(C)OC(=O)C(C(C)C)NC(=O)C(C(C)C)OC(=O)C(C(C)C)NC(=O)C(C)OC(=O)C(C(C)C)NC(=O)C(C(C)C)OC(=O)C(C(C)C)NC1=O` (stereo not given) the value was 25.1% (inactive).
Under `S=C1c2ccc(Cl)cc2-n2cnnc2C2CSCN12` (stereo not given) stands 0.9% (inactive); under `CCC[CH2][Sn]([CH2]CCC)([CH2]CCC)[CH2]CCNCCCN(C)C`, 99% (active).
Turning to `COc1cc(-c2ccc(N)c(OC)c2)ccc1N`, the growth inhibition was 5.8% (inactive).
For `CC(C(=O)c1ccccc1)N(C)C` (stereo not given) the value was -50.4% (inactive).
For the compound `N.N.N.O=[N+]([O-])[O-].O=[N+]([O-])[O-].O=[N+]([O-])[O-].O=[N+]([O-])[O-].[Co+3]`, the growth inhibition is 31.3% (inactive).
For `CC(=O)NC(CS)C(=O)[O-].CC(=O)NC(CS)C(=O)[O-].N.N.[Pt+4]` (stereo not given), the growth inhibition is -38.1% (inactive).
As to `N.N.N.N.N.O=C([O-])C(=O)[O-].[Co+3].[O-][Cl+3]([O-])([O-])O.[O-][Cl+3]([O-])([O-])[O-]`, the growth inhibition is 6.2% (inactive).
`O=C1C(=C([O-])c2ccccc2)C(=O)c2ccccc21.O=C1C(=C([O-])c2ccccc2)C(=O)c2ccccc21.[Fe+2]`: the growth inhibition is 22.2% (inactive).
Consider `Nc1ccc([N+](=O)[O-])cc1N`, for which the growth inhibition was -36.9% (inactive).
Under `CC(C)(C)c1cc(C=C(C#N)C#N)cc(C(C)(C)C)c1O` stands -32.8% (inactive); under `CCCCP(=O)(CCCC)CCCC.CCCCP(=O)(CCCC)CCCC.CCCCP(=O)(CCCC)CCCC.CCCCP(=O)(CCCC)CCCC.[Mn+2].[O-][Cl+3]([O-])([O-])O`, -17.5% (inactive).
With `O=C1OC(=O)C2CC3C(CC12)C1(Cl)C(Cl)=C(Cl)C3(Cl)C1(Cl)Cl` (stereo not given), the growth inhibition is -5.4% (inactive).
Take `O=C(O)[C@H](O)[C@@H](O)C(=O)O.[Pb]`: the growth inhibition was -36.9% (inactive).
Under `C/C(CC(C)(C)N1CC1)=N\N` stands -20.1% (inactive).
With `Cc1ccc(C)c(C(C)NC2=NCCO2)c1` (stereo not given), the growth inhibition is 1.2% (inactive).
On to `Cc1ccc(C(=O)Nc2ccc(CP(=O)(O)O)cc2)cc1NC(=O)c1cccc(NC(=O)Nc2cccc(C(=O)Nc3cc(C(=O)Nc4ccc(CP(=O)(O)O)cc4)ccc3C)c2)c1`, for which the growth inhibition is -10.3% (inactive).
Regarding `COc1ccc(C(C#N)C(C)=O)cc1` (stereo not given), the growth inhibition is 4.45% (inactive).
In the case of `CN(C1CCCC1)C1CCCC1`, the growth inhibition was 5.3% (inactive).
Consider `Nc1ccc([As](=O)(O)O)cc1C(=O)O`, for which the growth inhibition is -11% (inactive).
Take `COC12CC3(C)C(C4=CC(=O)OC4)CCC3(O)C3CCC4=CC(=O)CCC4(CO1)C32` (stereo not given): the growth inhibition was 15.8% (inactive).
Regarding `O=C(O)C(Cl)Cl`, the growth inhibition is -10.1% (inactive).
As to `Cc1ccc(Oc2ccc3c(c2)CN(C)CC3)cc1`, the growth inhibition was 74.5% (active).
For `O=C(O)C1C2Cc3ccccc3C1c1ccccc12` (stereo not given), the growth inhibition is 0.6% (inactive).
For `CCC(=O)OC1(c2ccccc2)CCN(C/C=C/c2cccc3ccccc23)CC1`, the growth inhibition is 62.8% (inactive).
As to `O=C(Cl)C(Br)Cc1ccccc1` (stereo not given), the growth inhibition is 7% (inactive).
For the compound `[Fe+2].[c-]1[c-][c-][cH-][c-]1.[c-]1[c-][c-][cH-][c-]1.c1cc[c]([Pb]([c]2ccccc2)[c]2ccccc2)cc1`, the growth inhibition was 65.5% (inactive).
